This is a sample that favours compounds with a hit; in the whole collection about 2.1% have one here.
EP2 mod – modulates human prostaglandin E2 receptor EP2 signaling; induction, % at 25 µM; EP2-expressing cells, cAMP HTRF FRET, PGE2 co-stimulation; 0.83% of 260,000 active;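 active means compounds whose cAMP rise, as percent of the full-agonist control response, exceeds 60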;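 further: rat C6 glioma line stably carrying human EP2 under a CMV promoter; the protocol text gives 20 µM as final concentration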
Target sequence (P43116 whole entry, looked up): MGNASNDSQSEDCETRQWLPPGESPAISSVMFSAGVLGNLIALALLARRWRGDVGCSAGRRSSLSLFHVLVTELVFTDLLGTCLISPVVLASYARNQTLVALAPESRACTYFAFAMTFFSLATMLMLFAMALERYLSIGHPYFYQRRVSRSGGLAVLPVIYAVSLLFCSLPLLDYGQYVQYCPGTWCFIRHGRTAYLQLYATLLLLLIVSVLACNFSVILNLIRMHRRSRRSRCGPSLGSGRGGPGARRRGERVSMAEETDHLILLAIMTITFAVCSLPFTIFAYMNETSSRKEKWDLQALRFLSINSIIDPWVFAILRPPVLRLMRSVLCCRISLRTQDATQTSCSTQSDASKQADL
Avidin bead fluor – avidin bead compound fluorescence profile; Avidin beads, compound fluorescence 488/530 nm, flow cytometry; active compounds read high; fluorescence (KMESF) at 10 µM; 0.38% of 220,000 active; in the data active means fluorescence above about 47
GSH fluor – GSH bead compound fluorescence profile | fluorescence (KMESF) at 10 µM | GSH beads flow cytometry, compound fluorescence 488/530 nm; active compounds read high | 0.25% of 190,000 active; in the data active means fluorescence above about 89;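 further: glutathione beads carrying GST-tagged Bcl family fusion proteins plus one bare bead set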
HMGR II inh – inhibitors of class II HMG-CoA reductase from Enterococcus faecalis; purified E. faecalis HMGR, NADPH absorbance 340 nm kinetic; AID 1066; inhibition, % at 10 µM; 0.41% of 190,000 active;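 active means inhibition above a set limit, the median over all tested compounds plus 3 SD, cut at about 9.5% in these data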;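 further: enzyme runs in reverse so mevalonate oxidation gives rising NADPH absorbance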
PGE2 EP2 inh – inhibitors of human EP2 prostaglandin E2 receptor | P43116 | 0.52% of 260,000 active | C6 glioma cells expressing human EP2, cAMP TR-FRET; cells stimulated with saturating PGE2 | AID 1422 | inhibition, % at 25 µM;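 active means percent inhibition above 40 after rounding to a whole number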;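 further: rat C6 glioma host cells with rolipram phosphodiesterase inhibitor present; the protocol text gives 20 µM as final concentration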
Hits are given with their value; n = inactive; x = no result shown; ! = not confirmed by another sample.

SMILES	EP2 mod	Avidin bead fluor	GSH fluor	HMGR II inh	PGE2 EP2 inh
CNC(=O)CSc1nnc(COc2ccccc2)n1C	n	x	x	x	n
COc1cc(C(=O)OCC(=O)NC2CCS(=O)(=O)C2)ccc1OCc1c(C)noc1C (stereo unspecified)	n	73	n	n	n
COc1cc(C=O)ccc1OCc1cccc(Br)c1	n	n	n	n	n
CC(C)CNc1cc(Cl)c(S(=O)(=O)NCC(C)C)cc1C(=O)O	n	85	n	n	n
Cc1ccc2nc(NC(=O)c3cccc(-c4cc5ccccc5oc4=O)c3)sc2c1	n	n	n	n	n
CCCCCCn1c(CN2CCC(C)CC2)nc2c1c(=O)n(C)c(=O)n2C	63	n	n	n	n
Cc1ccccc1NC(=O)CCN1CCC(C)CC1	n	x	x	x	n
COC(CNC(=O)CNC(=S)N(Cc1ccccc1)Cc1cccnc1)OC	n	n	n	9.6	n
COc1c(C)cccc1C(=O)NC(=S)Nc1cccc2nsnc12	n	n	n	n	129.3
Cc1ccc2nc3c(cc(C(=O)NCc4ccccc4)c(=N)n3C(C)C)c(=O)n2c1	n	x	x	x	n
CC(=O)Nc1ccc(NC(=O)COc2cccc3c2OC(C)(C)C3)cc1	n	58	n	n	n
Cc1cc(NC(=O)C2CCCN2C(=O)Nc2c(C)cccc2C)ccc1-n1cnnn1 (stereo unspecified)	n	n	n	12.3	n
CC(NC(=O)COc1ncnc2ccccc12)c1ccc2c(c1)CCC2 (stereo unspecified)	n	x	x	x	n
COc1cc2cc(C(c3nnnn3C(C)(C)C)N3CCc4ccccc43)c(=O)[nH]c2cc1OC (stereo unspecified)	n	n	n	n	149.6
CCC(c1ccc(F)cc1)n1cc(C(=O)NC(C)c2ccncc2)nn1 (stereo unspecified)	n	x	x	x	x
COc1cc(OC)cc(OCC(O)Cn2c(Cc3ccccc3)nc3ccccc32)c1 (stereo unspecified)	n	x	x	x	n
CCOc1ccc2nc(NC(=O)c3cccc(-c4cc5ccccc5oc4=O)c3)sc2c1	n	74	n	n	n
CCOc1ccc(N(Cc2ccc(OC)c(OC)c2)C(=O)c2ccco2)cc1	n	n	n	n	n
CN(C)c1nc(N(C)C)nc(N(C#N)C(=O)COc2ccc(Cl)cc2Cl)n1	n	x	x	x	n
Cc1cc(N2CCOCC2)nc(SCC(=O)OCc2ccccc2)n1	n	n	n	11.3	n
Clc1cccc(Cl)c1C(Nc1nncs1)Nc1nncs1	n	x	x	x	52
CC(CN(C)Cc1ccccc1)OC(=O)c1ccco1 (stereo unspecified)	n	x	x	x	n
COc1cc2cc(C(c3nnnn3C3CCCC3)N3CCc4ccccc43)c(=O)[nH]c2cc1OC (stereo unspecified)	n	n	n	n	x
COc1ccc(C2C3CN(C(C)=O)CC=C3C(C#N)=C(N)C2(C#N)C#N)c2ccccc12 (stereo unspecified)	n	x	x	x	n
O=C(Nc1ccc(-c2nc3ccccc3o2)cc1)c1cccnc1	n	n	n	n	58!
SMILES	EP2 mod	Avidin bead fluor	GSH fluor	HMGR II inh	PGE2 EP2 inh
O=C(CCCN1C(=O)c2ccccc2C1=O)NC1=NCCS1	n	n	259	n	n
N#CCCN(CCC#N)c1nccs1	n	x	x	x	n
COc1ccc(S(=O)(=O)N2CCC(C(=O)Nc3ccc(C)c(C)c3)CC2)cc1OC	n	x	x	x	n
COC(=O)c1c(NC(=O)c2cnccn2)sc2c1CCC2	n	n	n	n	x
COc1ccc(NC(=O)Cn2cc(S(=O)(=O)Cc3ccccc3)c3ccccc32)c(OC)c1	n	n	n	n	n
CCCCCCn1c(CN2CCN(CCO)CC2)nc2c1c(=O)n(C)c(=O)n2C	n	n	n	n	n
COCC(C)NC(=O)c1ccco1 (stereo unspecified)	n	x	x	x	n
CCOC(=O)C(CC)Sc1nnc(COc2ccc(Br)cc2)n1CC (stereo unspecified)	n	x	x	x	n
CCOC(=O)c1[nH]c(C)c(C(=O)OCC)c1C	n	n	n	n	n
COCCn1c(SCC(=O)Nc2sc3c(c2C(N)=O)CCCC3)nnc1-c1ccccc1	n	x	x	x	n
Cc1ccc(NS(=O)(=O)c2cccc(C(=O)OCC(=O)NCc3ccco3)c2)cc1	n	n	231	n	n
Nc1nc(/C=C/c2c[nH]c3ccccc23)nc(-c2ccccc2O)n1	n	x	x	x	91
Cc1nccn1S(=O)(=O)c1ccc(Br)cc1Br	n	92	n	n	n
CCOC(=O)C1CCCN(Cc2ccccc2F)C1 (stereo unspecified)	n	n	n	n	n
N#Cc1c(SCC(=O)O)nc(-c2ccccc2)c2c1CCCC2	n	n	n	n	44.7
Cc1cccc(OCC(=O)N(C)CCc2ccccn2)c1	n	47	n	n	n
CC1(CC(=O)N/N=C/c2ccc(-c3cccc(C(F)(F)F)c3)o2)OCCO1	n	254	n	n	n
CC(C)CCC[C@@H](C)[C@@H]1CC[C@@H]2[C@H]3CC[C@H]4C[C@@H](N)CC[C@]4(C)[C@@H]3CC[C@]21C	n	x	x	x	41
Nc1ccc2oc(-c3cccc4ccccc34)nc2c1	n	n	n	n	n
O=C(Nc1ccc(Cl)c(Cl)c1)c1ccc(Cn2c(=O)[nH]c3ccsc3c2=O)cc1	n	n	n	n	n
Cc1nn(CC(=O)N2CCOCC2)c(=O)c2cc3ccsc3n12	n	x	x	x	x
O=C(NCCc1c[nH]c2ccccc12)c1ccc(-n2cnnn2)cc1	n	67	n	n	n
CCN(Cc1ccccc1)C(c1ccncc1)c1nnnn1C(C)(C)C (stereo unspecified)	n	49	n	n	n
N#C/C(C(=O)c1ccccc1)=C1/CCCN1	n	48	n	n	n
Cc1nn(Cc2c(Cl)cccc2Cl)c(C)c1NC(=O)c1nc2ncccn2n1	n	x	x	x	n
SMILES	EP2 mod	Avidin bead fluor	GSH fluor	HMGR II inh	PGE2 EP2 inh
CC(C)CNS(=O)(=O)c1cc(C(=O)N2CC(C)OC(C)C2)c(Cl)cc1Cl (stereo unspecified)	n	n	n	n	n
CCN1CCN(S(=O)(=O)c2cc(C(=O)O)ccc2Cl)CC1	n	58	x	x	n
CCN(CC)S(=O)(=O)c1ccc(NC2CCCc3ccccc32)nc1 (stereo unspecified)	n	n	n	n	n
c1ccc2c[n+](CCCC[n+]3ccc4ccccc4c3)ccc2c1	n	x	x	x	43
NC(=O)CSc1nc2ccccc2c(=O)n1CCc1ccccc1	n	x	x	x	n
COc1ccc(CN(C(=O)c2cccs2)C(C(=O)NC2CCCCC2)c2ccco2)cc1 (stereo unspecified)	n	x	x	x	n
COc1ccccc1Sc1ccccc1/C=N/NC(N)=O	n	n	n	15.4	n
Cc1cc2cccc(C)c2nc1SCC(=O)c1ccccc1	69	x	x	x	n
CCC(c1nnnn1C(C)(C)CC)N(Cc1ccco1)Cc1cc2cc(C)ccc2[nH]c1=O (stereo unspecified)	89.5	x	x	x	n
CCN(CC)CCn1c(=N)n(CC(O)COc2ccccc2)c2ccccc21 (stereo unspecified)	n	51	x	x	n
O=C(O)c1cc(NCc2ccc(F)cc2)ccc1N1CCOCC1	n	n	n	n	n
O=C(Nc1ccc(-c2noc(CCc3ccccc3)n2)cc1)c1cccnc1	n	n	n	n	76
Cc1cccc(C(=O)NC2CCN(C(=O)Nc3ccccc3C)CC2)c1	n	n	n	14.1	n
